# High-throughput results deposited in PubChem BioAssay by several laboratories.
# Most compounds without a hit are left out; they make up all but 2.4% or so of the library.
# CR mimetic SO = caloric restriction mimetics inhibiting age-related superoxide in yeast. S. cerevisiae aged cells, superoxide DHE fluorescence; stronger effect = lower value. superoxide response (% of plate mean), % at 10 µM. actives 0.18% (n = 330,000). AID 2690;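 active = superoxide response under a set limit, about three screen SD below normal, cut at about 65% in these data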;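 note: yeast aged for seven days with compound at 30 °C before DHE staining; 100% = average MFI of all compound-treated wells on the plate with controls excluded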
# PfM18AAP inh-1 = blocks P. falciparum M18 aspartyl aminopeptidase. recombinant PfM18AAP, H-Glu-NHMec fluorogenic cleavage. inhibition, % at 7.35 µM. actives 1.2% (n = 290,000);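 active = inhibition above the campaign mean inhibition over all tested compounds plus 3 SD, cut at about 28% in these data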;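 note: 0% = plate median of test compound wells and 100% = 2 mM ZnCl2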
# APOBEC3A inh = inhibitors of human APOBEC3A DNA deaminase. P31941. recombinant A3A, FAM/TAMRA ssDNA deamination fluorescence. inhibition, % at 20 µM. actives 0.41% (n = 330,000);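 active = at least 40% inhibition at 20 µM here, with at most 30% in a related deaminase screen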;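 note: plate controls were A3A with DMSO for no effect and wells lacking A3A enzyme for full effect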
# Target sequence (P31941 whole entry, looked up): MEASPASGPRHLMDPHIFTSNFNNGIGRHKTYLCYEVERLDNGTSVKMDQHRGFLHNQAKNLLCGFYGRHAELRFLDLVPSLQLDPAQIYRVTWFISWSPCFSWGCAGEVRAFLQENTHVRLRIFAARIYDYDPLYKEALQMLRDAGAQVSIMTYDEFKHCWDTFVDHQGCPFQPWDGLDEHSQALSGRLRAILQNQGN
# A3G deaminase = blocks human APOBEC3G single-stranded DNA deamination. recombinant A3G, ssDNA deamination FAM/TAMRA fluorescence. inhibition, % at 20 µM. AID 493012. Q9HC16. actives 0.28% (n = 330,000);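 active = inhibition of at least 40% at 20 µM, with no more than 30% in the related APOBEC3A deaminase screen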;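 note: plate controls were DMSO wells with A3G for no effect and wells lacking A3G enzyme for full effect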
# Target sequence (Q9HC16 whole entry, looked up): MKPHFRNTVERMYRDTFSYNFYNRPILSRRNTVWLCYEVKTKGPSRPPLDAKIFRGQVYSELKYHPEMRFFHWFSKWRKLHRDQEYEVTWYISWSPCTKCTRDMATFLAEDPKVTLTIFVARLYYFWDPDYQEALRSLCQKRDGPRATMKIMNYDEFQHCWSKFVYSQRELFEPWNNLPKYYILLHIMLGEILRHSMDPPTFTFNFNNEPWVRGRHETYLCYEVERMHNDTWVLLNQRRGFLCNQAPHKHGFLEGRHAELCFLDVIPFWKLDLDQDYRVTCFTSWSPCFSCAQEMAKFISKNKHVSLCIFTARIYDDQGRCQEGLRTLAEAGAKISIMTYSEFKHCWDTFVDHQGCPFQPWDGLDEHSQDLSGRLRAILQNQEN
# PfGluPho inh = PfG6PD (Plasmodium falciparum) enzyme inhibition; PfGluPho enzyme, NADPH resazurin-diaphorase fluorescence; inhibition, % at 20 µM; actives 0.78% (n = 350,000); AID 504690;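 active = inhibition reaching at least a set limit at 20 µM in the primary screen, cut at about 59% in these data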;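 note: 0% = DMSO wells with substrate and 100% = DMSO wells lacking glucose-6-phosphate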
# PfM18AAP inh-2 = PfM18AAP inhibition, confirmation; shares compounds with PfM18AAP inh-1; recombinant PfM18AAP, H-Glu-NHMec fluorogenic cleavage; inhibition, % at 7.35 µM; actives 28% (n = 2,400);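 active = mean inhibition over replicate wells above the hit cutoff set for the earlier primary screen, cut at about 29% in these data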;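 note: 0% = median of test compound wells and 100% = 2 mM ZnCl2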
# CTSL1 confirm = Cathepsin L (human) inhibition, confirmation; shares compounds with PfM18AAP inh-1; purified cathepsin L1, Z-Leu-Arg-MCA fluorescence; inhibition, % at 5.96 µM; 2,400 tested, under 10 active; AID 2178;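 active = average inhibition across replicates above the hit cutoff set in the earlier primary screen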;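 note: 0% = median of test compound wells and 100% = Z-Phe-Ala-diazomethylketone 1 µM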
# The depositor's hits bear a star; · = not tested or not shown.
SMILES,CR mimetic SO,PfM18AAP inh-1,APOBEC3A inh,A3G deaminase,PfGluPho inh,PfM18AAP inh-2,CTSL1 confirm
O=S(=O)(c1ccc(SCc2ccc(Cl)cc2)nc1)N1CCCC1,99,·,-1,-10,14,·,·
COc1ccccc1NNC(=O)C(O)(c1ccccc1OC)c1ccccc1OC,74,-11,-2,-7,-5,·,·
O=C(NNc1ccc(-c2csnn2)cc1)c1ccccc1C(F)(F)F,126,40*,-3,-9,2,13,2
O=C(NC(=S)Nn1cnnc1)c1cccc(Br)c1,98,69*,-1,-3,18,87*,1
O=C(N/N=C/c1ccc(O)c(O)c1)c1ccc(CSc2cccc3cccnc23)cc1,71,57*,-1,-7,-22,49*,-5
O=C(NCCC(=O)N(CCc1ccccc1)Cc1ccccc1)c1ccc([N+](=O)[O-])cc1,111,·,-3,-9,7,·,·
Cc1c(O)ccc(/C=N/Nc2ncccc2[N+](=O)[O-])c1O,85,43*,-1,-3,-26,10,1
CCOc1ncccc1C(=O)OCc1ccccc1,93,-13,1,-1,-4,·,·
O=C(NC(=S)Nc1ccccc1Cl)c1csnn1,115,3,-3,-4,2,·,·
CCOC(=O)c1cc(C#N)c(SCC(N)=O)[nH]c1=O,85,5,-2,-5,19,·,·
COc1cccc(CNC(=O)C2CCN(S(=O)(=O)N3CCC4(CC3)OCCO4)CC2)c1,101,-4,-3,-6,-5,·,·
CCCCn1c(CN2CCOCC2)nc2c1c(=O)n(C)c(=O)n2C,99,4,-3,-3,-12,·,·
Nn1c(SCC(=O)Nc2cccc(Br)c2)nnc1C1CC1,114,·,3,0,6,·,·
O=C(Nc1sc2c(c1C(=O)NCC(O)CO)CCCC2)c1ccccc1 (stereo unspecified),102,·,1,0,19,·,·
Cc1noc(C)c1C(=O)NNc1cc(Cl)ccc1Cl,96,36*,-1,-1,19,9,-3
Cc1sc2nc(CSc3ncn[nH]3)[nH]c(=O)c2c1C,111,72*,4,-3,15,71*,-3
Cc1ccc(C2C3=C(CCCC3=O)Nc3[nH]c(=S)[nH]c(=O)c32)cc1 (stereo unspecified),94,40*,0,16,48,38*,4
[O-]/[N+](=C/c1ccc(F)cc1)c1ccccc1,87,18,0,0,44,·,·
C[C@@H](NC(=O)c1[nH]cnc1C(=O)Nc1ccon1)c1ccccc1,95,·,-2,-9,-3,·,·
Fc1cccc(C[n+]2csc3ccccc32)c1,73,34*,0,-1,55,6,0
COc1ccc(CC2NCCC3=CC(=O)CCC32)cc1O (stereo unspecified),105,·,4,-9,9,·,·
NC(CCCCc1ccccc1)c1cccc2ccccc12 (stereo unspecified),92,·,3,-3,·,·,·
Cc1sc(NC(=O)c2ccccc2)c(C(=O)NC(C)C)c1C,106,5,-6,-9,6,·,·
O=C1NN=C(c2ccccc2)C1Cc1ccccc1 (stereo unspecified),·,·,·,·,11,·,·
O=C(CN1CCOc2ccccc21)NCc1ccco1,90,9,-4,-1,13,·,·
SMILES,CR mimetic SO,PfM18AAP inh-1,APOBEC3A inh,A3G deaminase,PfGluPho inh,PfM18AAP inh-2,CTSL1 confirm
N#Cc1c(NCc2ccccc2)ccnc1NCc1cccnc1,101,2,8,2,-9,·,·
COc1ccc(C(=O)NNC(=O)Nc2ccc(C)cc2)cc1,101,45*,-1,-8,-6,25,3
CC(C)NC[C@@H](O)c1ccc(O)c(O)c1,100,61*,18,5,52,56*,-2
COc1cc(C(=O)NCCOc2ccc(Cl)cc2)ccc1OCc1c(C)noc1C,126,·,6,-2,-9,·,·
COc1cc(OC)c(NC(=O)Cc2cccs2)cc1Cl,90,-14,-6,-6,9,·,·
Clc1ccccc1-c1csc(Nc2cccnc2)n1,115,39*,-3,-3,25,-46,1
Nc1nc2ccccc2n1/N=C/c1cccnc1,105,-2,-2,-3,19,·,·
COc1cc(/C=N/Nc2ccc(Cl)nn2)cc(OC)c1O,98,39*,-5,-6,26,28,3
O=C(O)Cc1ccc2ocnc2c1,97,45*,0,-5,1,6,1
Cc1ccc(C)c(NC(=O)NNC(=O)c2cc3occc3[nH]2)c1,111,49*,0,1,0,29*,-3
O=C(O)CCOc1ccc2c(c1)OCCO2,104,63*,-4,-8,-1,-45,-3
N#Cc1c(Cl)nsc1NN,99,39*,4,7,28,29*,-1
Cc1cccc(C(=O)Nc2cccc(C(=O)N3CCOCC3)c2)c1,100,4,4,0,-3,·,·
O=C(NNS(=O)(=O)c1ccc(Br)cc1)c1ccccc1-n1cccc1,95,-3,-2,-4,-20,·,·
O=C(O)c1ccc(NNC(=S)Nc2cc(C(F)(F)F)ccc2Cl)cc1,113,35*,-4,-9,-2,-30,-4
CC(=O)Cn1cnc2c(cnn2-c2ccc(C)c(C)c2)c1=O,117,0,-4,-10,1,·,·
O=C(NCC(c1ccco1)N1CCCC1)c1cn(-c2ccccc2)nc1-c1ccc(F)cc1 (stereo unspecified),·,·,-3,-5,-7,·,·
COc1cccc2c(SCC(=O)N/N=C/c3ccc(O)c(O)c3)cc(C)nc12,92,66*,·,·,20,63*,-2
CCOC(=O)c1ccc(NC(=O)Nn2cnnc2)cc1,108,72*,4,-1,3,64*,1
COc1ccc(CNc2n[nH]c(NCc3ccc(OC)c(OC)c3)n2)cc1OC,81,47*,-1,-2,-22,2,-5
O=C(NCC(=O)N1CCN(c2ccccc2O)CC1)c1ccco1,96,34*,-3,-3,6,-29,-5
Cc1cc(C(=O)CSc2nc(N)cc(N)n2)c(C)n1-c1cccc(F)c1,97,34*,0,-6,-11,-37,-4
Cc1ccc(NC(=O)NNC(=O)c2cccs2)cc1,96,51*,-5,-7,-8,27,3
O=C(CSc1ncn[nH]1)Nc1ncc(C(F)(F)F)cc1Cl,94,84*,-3,-6,0,74*,-5
C[C@@H]1CNC(=O)c2c(C(=O)Nc3cccc(Cl)c3)ncn21,·,·,·,·,-15,·,·
Cc1cc(C)c(S(=O)(=O)Nc2ccccc2)c(C)c1,·,·,·,·,39,·,·
